High-throughput results as filed in PubChem BioAssay.
FMDV antiviral = foot and mouth disease virus antiviral activity; hit rate 1.2% among 410,000; FMDV antiviral cell-based qHTS; AID 1159524; Potency, µM (doses to about 57.9 µM), hits mostly inhibitors; calls by dose curve; tested in HEK293T cells; also: read-out not given here; nearly all actives have a fitted effect of over 45% in size
HCMV antiviral = inhibitors of human cytomegalovirus; activity change, negative = inhibition, % at 57.5 µM; AID 1259415; HFF cells, HCMV-luciferase reporter, 72 h; stronger effect = lower value; hit rate 4.5% among 410,000; in the data active = activity change below about -60%; inconclusive = no clear call, values can overlap the other calls; inactive = above about -39%
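Cell-based, HFFs, 1000 cells/well, 16 h 37C; cpds in DMSO + HCMV-luc, MOI 1 PFU/cell; 72 h 37C; OneGlo luminescence after 5 min RT; norm. to buffer vs Salinomycin 10uM.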
HCV inh = blocks hepatitis C virus; AID 651820; Huh7.5.1 HCVcc-Cre infection, luciferase reporter, 44 h; Potency, µM (titrated, usually from 41.8 µM), most hits filed as inhibitors; hit rate 3.4% among 340,000; active = well fitted inhibition curve with a large enough effect; inconclusive = small, poorly fitted or top-dose-only effect, or another doubt; inactive = no such curve, though single readings can be large or run the other way
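Infectious HCV cell culture screen: compound-treated cells (1,000/well, pre-plated 4 h) are infected with HCVcc-Cre at roughly 0.5 moi and grown 44 h. Infection is quantified by luciferase signal after 15 min substrate incubation at room temperature.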
SARS PLpro yeast = blocks SARS-CoV papain-like protease in a yeast assay; S. cerevisiae expressing SARS-CoV PLpro, growth rescue; Potency, µM (titrated, usually from 32.9 µM), usual class: activators; hit rate 0.19% among 330,000; calls by dose curve; also: nearly all actives have a fitted effect of over 55% in size
LASV entry inh = blocks Lassa virus binding to or entry into cells; Potency, µM (highest dose often 37.9 µM), hits mostly inhibitors; AID 540256; Lassa virus pseudotype entry inhibition, cell reporter; hit rate 1.2% among 300,000; calls by dose curve; tested in HEK293 cells; also: nearly all actives have a fitted effect of over 50% in size
MARV entry inh = Marburg virus entry inhibition | Marburg virus pseudotyped entry inhibition, cell reporter | hit rate 1.8% among 300,000 | AID 540276 | Potency, µM (top dose mostly 37.8 µM), usual class: inhibitors; calls by dose curve; tested in HEK293 cells
Of the large screens only hits and unclear results are named; the others gave an inactive call. The list is not random: actives were taken first. Their share in the collection is about 8%.

Clc1ccc(C[n+]2cc(-c3ccccc3)n3c2CCC3)cc1Cl	HCMV antiviral -72, LASV entry inh inconclusive, MARV entry inh inconclusive
Cc1ccc(C)c(N2CCN(C(c3ccccc3)c3nnc(-c4ccccc4F)o3)CC2)c1 (stereo unspecified)	none (no result: HCV inh, SARS PLpro yeast)
CC(C)CS(=O)(=O)c1oc(-c2ccc(F)cc2)nc1S(=O)(=O)c1ccccc1	FMDV antiviral 25µM, HCMV antiviral -100, LASV entry inh inconclusive, MARV entry inh inconclusive (no result: HCV inh, SARS PLpro yeast)
COc1ccc(-c2cc(C(=O)O)c3sc(N4CCCCC4)nc3n2)cc1OC	none
COc1cccc(/C=C/c2ccc3cccc(O)c3n2)c1OC	HCV inh 10µM (no result: LASV entry inh, MARV entry inh)
Cc1cc(C)c(C(N)=O)c(SCC(=O)c2cc(C)n(-c3cc(C)on3)c2C)n1	FMDV antiviral inconclusive, HCMV antiviral inconclusive, HCV inh 2.2µM (no result: LASV entry inh, MARV entry inh)
COc1ccc(-n2c(=O)c(-c3ccc(Cl)cc3)nc3cncnc32)cc1	none (no result: HCMV antiviral, HCV inh, SARS PLpro yeast, LASV entry inh, MARV entry inh)
Cn1c(N)c(C(=O)/C=C/c2ccccc2)c(=O)[nH]c1=O	MARV entry inh inconclusive
COc1ccc(C(=O)NC(=S)Nc2cccc(S(=O)(=O)N3CCOCC3)c2)cc1	HCV inh 14µM, LASV entry inh inconclusive
N#Cc1c(C(F)(F)F)cc(-c2cccs2)nc1SCC(=O)Nc1ccc(Cl)cc1	FMDV antiviral inconclusive, HCMV antiviral -92 (no result: HCV inh, SARS PLpro yeast)
CCOC(=O)Nc1ccc2c(c1)N(C(=O)CN(CC)CC)c1ccccc1CC2	none
COc1ccc(OC)c(NC(=O)CNC(=O)Cn2cnc3ccccc3c2=O)c1	HCV inh inconclusive, MARV entry inh 0.71µM
CC(C)NCC(O)Cn1c2c(c3ccccc31)CCc1c-2cnn1-c1ccccc1 (stereo unspecified)	FMDV antiviral inconclusive, HCMV antiviral -103, HCV inh inconclusive, LASV entry inh 7.1µM, MARV entry inh inconclusive
CSc1sc(C)cc1C=O	none
O=C(Nc1nc(-c2ccccn2)cs1)c1ccc([N+](=O)[O-])o1	HCV inh 8.91µM, LASV entry inh inconclusive, MARV entry inh inconclusive
S=C(Nc1cccc(Cl)c1Cl)NC1CCN(Cc2ccccc2)CC1	HCMV antiviral -66, HCV inh inconclusive, LASV entry inh inconclusive, MARV entry inh inconclusive
COc1ccc(-c2csc(N(CCCN(C)C)C(=O)c3ccc(F)cc3)n2)cc1	none
COc1cc(OC)cc(C2=Cc3ccccc3C(CC(C)=O)N2c2ccc(-c3cccs3)cc2)c1 (stereo unspecified)	HCMV antiviral inconclusive (no result: HCV inh, SARS PLpro yeast, LASV entry inh, MARV entry inh)
CCCC(CCC)C(=O)Nc1ccc2c(c1)N(C(=O)CCN1CCN(C)CC1)c1ccccc1CC2	HCV inh inconclusive, MARV entry inh 11µM
CC(C)Cn1c(=O)c(-[n+]2ccccc2)c([O-])c2ccccc21	none
CCC(=O)N1N=C(c2ccc(C)cc2)CC1c1ccco1 (stereo unspecified)	none (no result: LASV entry inh, MARV entry inh)
Cc1ccc(C(C)C)c(OCC(=O)NNC(=O)Nc2ccccc2)c1	HCMV antiviral -67, MARV entry inh inconclusive (no result: SARS PLpro yeast)
Cc1scc(C(=O)N/N=C/c2ccco2)c1C	none
COc1ccc(-n2nc(C(F)(F)F)cc2-c2ccc(Cl)cc2)cc1	MARV entry inh inconclusive (no result: HCMV antiviral, HCV inh, SARS PLpro yeast, LASV entry inh)
O=C(Nc1ccc(Cc2ccncc2)cc1)C1CCC(N2C(=O)C3C4C=CC(C4)C3C2=O)CC1 (stereo unspecified)	HCMV antiviral -80, HCV inh 8.9µM, LASV entry inh inconclusive (no result: FMDV antiviral)
CC1(C)OC(=O)N(CCc2ccccc2)C1(C)O (stereo unspecified)	none
N=NC(=O)c1ccccc1Nc1c(O)[nH]c2ccccc12	FMDV antiviral inconclusive, LASV entry inh 6.3µM, MARV entry inh inconclusive (no result: SARS PLpro yeast)
O=C1c2cccc3c(N4CCCCC4)ccc(c23)C(=O)N1c1ccc(O)cc1	HCMV antiviral -62, MARV entry inh inconclusive
CCC(=O)N1N=C(c2ccc(NS(=O)(=O)c3ccc(C)cc3)cc2)CC1c1ccco1 (stereo unspecified)	HCV inh 11µM (no result: LASV entry inh, MARV entry inh)
CC(C)(C)OC(=O)[C@H](Cc1ccccc1)NC(=O)c1nc[nH]c1C(=O)N1CCN(c2ccccc2)CC1	none (no result: LASV entry inh, MARV entry inh)
CCN(c1ccccc1)c1cc(C)nc2ncnn12	none (no result: LASV entry inh, MARV entry inh)
Cc1cc(=O)n2c3ccccc3n(CC(O)CN3CCN(CCO)CC3)c2c1C#N (stereo unspecified)	HCV inh inconclusive
CC1=C(C(=O)Nc2ccccc2)C(c2ccccc2Cl)n2ncc(C(=O)Nc3cccc(C)c3)c2N1 (stereo unspecified)	HCMV antiviral inconclusive (no result: HCV inh, SARS PLpro yeast, MARV entry inh)
Cc1cccc(-c2ccc(NC(=O)C3CCN(CC4CC4)CC3)cc2)c1	HCV inh 10µM, MARV entry inh inconclusive
Cc1ccccc1OCC(=O)Nc1cccc(C(=O)O)c1	FMDV antiviral 4µM, LASV entry inh 0.89µM, MARV entry inh inconclusive
CNCCCOc1ccc(Cl)cc1C(C)(C)C	MARV entry inh inconclusive
Cc1nc2ccccn2c1C(=O)N/N=C/c1ccc([N+](=O)[O-])o1	HCMV antiviral -74, HCV inh inconclusive (no result: LASV entry inh, MARV entry inh)
CN(Cc1ccccc1)C(=O)c1cccc(NC(=O)Cc2ccc([N+](=O)[O-])cc2)c1	FMDV antiviral inconclusive, HCV inh inconclusive (no result: LASV entry inh, MARV entry inh)
C[C@@H]1CN([C@@H](C)CO)C(=O)CCCn2nncc2CO[C@@H]1CN(C)C(=O)Nc1ccc(-c2cccs2)cc1	none (no result: HCV inh, SARS PLpro yeast, LASV entry inh, MARV entry inh)
CCCc1ccc(Oc2cc(NN3CCCCC3)c([N+](=O)[O-])cc2[N+](=O)[O-])cc1	none (no result: LASV entry inh, MARV entry inh)
c1ccc(C(c2cccs2)c2c[nH]c3ccccc23)cc1 (stereo unspecified)	FMDV antiviral inconclusive, HCMV antiviral -66.5, LASV entry inh inconclusive (no result: HCV inh, SARS PLpro yeast, MARV entry inh)
Cc1cccc(NC(=S)NC2CCN(Cc3ccccc3)CC2)c1C	FMDV antiviral inconclusive
OC(CN1c2ccccc2Sc2ccccc21)Cn1nnc2ccccc21 (stereo unspecified)	FMDV antiviral inconclusive, HCV inh inconclusive, MARV entry inh inconclusive
CCc1ccc(N(CC(=O)NCCc2ccccc2)C(=O)CCC(=O)Nc2ccccn2)cc1	LASV entry inh inconclusive, MARV entry inh inconclusive
Cc1cccc(Nc2n[nH]c(C)c2[N+](=O)[O-])c1	LASV entry inh inconclusive, MARV entry inh 13µM
COCCn1c(=N)c(C(=O)NCC2CCCO2)cc2c(=O)n3ccccc3nc21 (stereo unspecified)	none (no result: HCV inh, SARS PLpro yeast)
Cn1c2ccccc2c(=O)c2c(=O)n(-c3ccccc3)c(C3CCCCC3)nc21	MARV entry inh inconclusive
CCOc1ccc2ncc(S(=O)(=O)c3ccccc3)c(N3CCC4(CC3)OCCO4)c2c1	HCMV antiviral inconclusive (no result: FMDV antiviral)
